Laboratory results published in PubChem BioAssay (NCATS).
Inconclusive results are not listed. Calls of active or inactive are those of the source. The call rests on the fitted dose curve; in most records, active means well fitted curve in the direction sought with a large enough effect; inconclusive means small, poorly fitted or top-dose-only effect, or another doubt; inactive means no such curve, though single readings can be large; an effect the other way counts as inactive or inconclusive.

Experiments:
MCC-13 = experiment: qHTS assay to identify novel small-molecules to repurpose for Merkel cell carcinoma treatment (AID 1296009); details: MCC and control cell lines, CellTiter-Glo viability, 72 h; series mostly up to 46 µM; further: nearly all actives have a fitted effect of over 60% in size
Method in brief: (§1)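 After compound transfer in DMSO, plates were kept 72 hr at 37 degree celsius. Luminescent ATP signal from CellTiter-Glo served as viability measure, normalized against DMSO and no-cell controls.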

MCC-26 = experiment: as above; details: MCC and control cell lines, CellTiter-Glo viability, 72 h; series mostly up to 46 µM
Method in brief: as §1

MKL-1 = experiment: as above; details: MCC and control cell lines, CellTiter-Glo viability, 72 h; series mostly up to 46 µM
Method in brief: as §1

MKL-2 = experiment: as above; details: MCC and control cell lines, CellTiter-Glo viability, 72 h; series mostly up to 46 µM
Method in brief: as §1

UISO = experiment: as above; details: MCC and control cell lines, CellTiter-Glo viability, 72 h; series mostly up to 46 µM
Method in brief: as §1

WaGa = experiment: as above; details: MCC and control cell lines, CellTiter-Glo viability, 72 h; series mostly up to 46 µM
Method in brief: as §1

C33A = experiment: Primary qHTS to identify gynecologic anti-cancer compounds using libraries of approved drugs and bioactive compounds (AID 1345084); details: Gynecologic cancer cell panel viability, ATPlite luminescence, 48 h; series mostly up to 57.5 µM; further: nearly all actives have a fitted effect of over 55% in size
Method in brief: (§2)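 Five-point cytotoxicity, 48 h drug exposure at 37 C, 5% CO2, on cells seeded 16 h beforehand. ATP content read by ATPlite luminescence.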

CAOV3 = experiment: as above; details: Gynecologic cancer cell panel viability, ATPlite luminescence, 48 h; series mostly up to 57.5 µM
Method in brief: as §2

CASKI = experiment: as above; details: Gynecologic cancer cell panel viability, ATPlite luminescence, 48 h; series mostly up to 57.5 µM
Method in brief: as §2

Es-2 = experiment: as above; details: Gynecologic cancer cell panel viability, ATPlite luminescence, 48 h; series mostly up to 57.5 µM
Method in brief: as §2

HeLa = experiment: as above; details: Gynecologic cancer cell panel viability, ATPlite luminescence, 48 h; series mostly up to 57.5 µM
Method in brief: as §2

Hek293T = experiment: as above; details: Gynecologic cancer cell panel viability, ATPlite luminescence, 48 h, control line for the selectivity index; series mostly up to 57.5 µM
Method in brief: as §2

JEG-3 = experiment: as above; details: Gynecologic cancer cell panel viability, ATPlite luminescence, 48 h; series mostly up to 57.5 µM
Method in brief: as §2

OV90 = experiment: as above; details: Gynecologic cancer cell panel viability, ATPlite luminescence, 48 h; series mostly up to 57.5 µM
Method in brief: as §2

PA-1 = experiment: as above; details: Gynecologic cancer cell panel viability, ATPlite luminescence, 48 h; series mostly up to 57.5 µM
Method in brief: as §2

SKOV3 = experiment: as above; details: Gynecologic cancer cell panel viability, ATPlite luminescence, 48 h; series mostly up to 57.5 µM
Method in brief: as §2

Tov-21-G = experiment: as above; details: Gynecologic cancer cell panel viability, ATPlite luminescence, 48 h; series mostly up to 57.5 µM
Method in brief: as §2

Tov112D = experiment: as above; details: Gynecologic cancer cell panel viability, ATPlite luminescence, 48 h; series mostly up to 57.5 µM
Method in brief: as §2

NIH3T3 = experiment: qHTS assay to identify novel small-molecules to repurpose for Merkel cell carcinoma treatment (AID 1296009); details: MCC and control cell lines, CellTiter-Glo viability, 72 h; at 44.8 µM (top of the series) unless noted; further: nearly all actives have a fitted effect of over 60% in size
Method in brief: as §1

Measured: Potency

CN(C/C=C/C#CC(C)(C)C)Cc1cccc2ccccc12
not listed: NIH3T3
inactive: all other assays above

NNC(=O)CP(=O)(c1ccccc1)c1ccccc1
not listed: NIH3T3
inactive: all other assays above

O=c1[nH]c(=O)n([C@H]2C[C@H](O)[C@@H](CO)O2)cc1I
not listed: UISO | CAOV3
inactive: all other assays above

CN[C@@H]1[C@@H](O)[C@@H](O[C@@H]2[C@H](O)[C@H](O[C@H]3OC(CN)=CC[C@H]3N)[C@@H](N)C[C@H]2N)OCC1(C)O (some centres undefined)
not listed: NIH3T3
inactive: all other assays above

CC1(c2ccccc2)OC(C(=O)O)=CC1=O (centres undefined)
not listed: Hek293T | PA-1 | NIH3T3
inactive: all other assays above

CCN(CC)CCc1nc(-c2ccccc2)no1
not listed: NIH3T3
inactive: all other assays above

CC[C@H](C)[C@H](N)C(=O)O
not listed: NIH3T3
inactive: all other assays above

CN/C(=C\[N+](=O)[O-])NCCSCc1csc(CN(C)C)n1
not listed: NIH3T3
inactive: all other assays above

CCN1CC(CCN2CCOCC2)C(c2ccccc2)(c2ccccc2)C1=O (centres undefined)
not listed: SKOV3 | NIH3T3
inactive: all other assays above

CC1CCc2cc(F)cc3c(=O)c(C(=O)O)cn1c23 (centres undefined)
not listed: SKOV3 | NIH3T3
inactive: all other assays above

CC(C)(C)C(=O)OCOC(=O)[C@@H]1N2C(=O)[C@@H](NC(=O)[C@H](N)c3ccccc3)[C@H]2SC1(C)C
not listed: NIH3T3
inactive: all other assays above

CCOC(=O)c1cccnc1
not listed: CAOV3 | NIH3T3
inactive: all other assays above

C[C@H]1COc2c(C3(N)CC3)c(F)cc3c(=O)c(C(=O)O)cn1c23
not listed: NIH3T3
inactive: all other assays above

O=C1c2ccccc2C(=O)C1c1ccc(Br)cc1
not listed: NIH3T3
inactive: all other assays above

NC(=O)CC[C@@H](N)C(=O)O
not listed: NIH3T3
inactive: all other assays above
